Source: PubChem
Hits are enriched below; roughly 11% of the tested compounds scored in any of these assays.
PNC inhibitor: inhibitors of perinucleolar compartment assembly; PC3M PTB-GFP, PNC prevalence imaging, 16 h; active compounds read low; activity change (PNC), negative = inhibition, % at 10 µM; 140,000 compounds, 3.1% hits;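 active means readout at or below -70, meaning at least 70% loss of cells showing the perinucleolar compartment, a nuclear body marking cancer cells; inconclusive means readout between -30 and a set limit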;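 further: plate controls were DMSO wells for no effect and camptothecin positive control wells for full effect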
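Compounds are pinned in duplicate onto adhered PC3M cells stably expressing GFP-tagged PTB and incubated 16 h at 37 C. Cells are then fixed, nuclei stained with Hoechst, and PNC-positive cells counted.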
HttQ103 aggreg: inhibitors of mutant huntingtin aggregate formation in PC12 cells; PC12 HttQ103-GFP aggregates, Acumen cytometry, 40 h; Potency, µM (doses to about 46.1 µM), without a hit: at the highest dose activity change, negative = inhibition, hits mostly inhibitors; 220,000 compounds, 1.1% hits; active means well fitted curve in the direction sought with a large enough effect; inconclusive means small, poorly fitted or top-dose-only effect, or another doubt; inactive means no such curve, though single readings can be large; an effect the other way counts as inactive or inconclusive; further: potency means the concentration at half of the fitted maximal effect; on the % scale 0 is the no-effect control and ±100 the full control effect; nearly all actives have a fitted effect of over 60% in size
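PC12 cells stably carrying ecdysone-inducible HTT exon 1 Q103–GFP were induced with tebufenozide (100 nM final) and treated with library compounds in titration. GFP aggregates in lysates were counted by laser scanning cytometry.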
ALDH1A1 block: blocks purified human ALDH1A1 activity; Purified ALDH1A1, NADH fluorescence, propionaldehyde substrate; AID 1030; Potency, µM (series often up to 75.3 µM), without a hit: top-dose activity, negative = inhibition, usual class: inhibitors; 220,000 compounds, 7.3% hits; P00352;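 further: potency means the concentration at half of the fitted maximal effect; plate controls were no enzyme wells and a reference inhibitor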
Target sequence (P00352 whole entry, looked up): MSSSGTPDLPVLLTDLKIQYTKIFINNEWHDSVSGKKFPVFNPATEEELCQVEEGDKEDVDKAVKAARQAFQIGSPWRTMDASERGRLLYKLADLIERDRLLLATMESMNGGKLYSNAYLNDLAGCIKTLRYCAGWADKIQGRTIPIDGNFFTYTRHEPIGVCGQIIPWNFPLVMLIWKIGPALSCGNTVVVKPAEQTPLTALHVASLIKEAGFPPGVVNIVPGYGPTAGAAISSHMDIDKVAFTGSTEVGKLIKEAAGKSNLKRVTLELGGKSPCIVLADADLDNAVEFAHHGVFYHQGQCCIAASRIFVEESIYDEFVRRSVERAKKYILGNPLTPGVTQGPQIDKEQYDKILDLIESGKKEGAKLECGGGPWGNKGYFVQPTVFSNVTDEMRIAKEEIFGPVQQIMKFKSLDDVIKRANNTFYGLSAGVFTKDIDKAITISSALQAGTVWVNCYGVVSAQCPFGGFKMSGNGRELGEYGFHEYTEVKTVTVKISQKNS
HTT ATP protect: cytoprotection in Huntington HTT-Q103 PC12 cell model. PC12 HTT-Q103 induced, cytoprotection, ATP luminescence, 40 h. Potency, µM (titrated, usually from 56.4 µM), for inactives: cytoprotection (ATP increase), actives largely listed as activators. 230,000 compounds, 0.14% hits. AID 1471; active means well fitted curve in the direction sought with a large enough effect; inconclusive means small, poorly fitted or top-dose-only effect, or another doubt; inactive means no such curve, though single readings can be large; an effect the other way counts as inactive or inconclusive; further: potency means the concentration at half of the fitted maximal effect; % of control where 0% means no effect; nearly all actives have a fitted effect of over 45% in size
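Stable PC12 Q103-GFP cells in serum-supplemented, phenol red-free DMEM; induction by tebufenozide at 100 nM final; compound dose series; cell viability quantified luminescently from ATP.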
HPGD block: HPGD (human) dehydrogenase inhibition; Potency, µM, for the others: at the highest dose activity change, negative = inhibition, hits mostly inhibitors; P15428; purified HPGD, NADH fluorescence kinetic, PGE2 substrate; 150,000 compounds, 4.3% hits; AID 894; further: potency means the concentration at half of the fitted maximal effect; on the % scale 0 is the no-effect control and ±100 the full control effect
Target sequence (P15428 whole entry, looked up): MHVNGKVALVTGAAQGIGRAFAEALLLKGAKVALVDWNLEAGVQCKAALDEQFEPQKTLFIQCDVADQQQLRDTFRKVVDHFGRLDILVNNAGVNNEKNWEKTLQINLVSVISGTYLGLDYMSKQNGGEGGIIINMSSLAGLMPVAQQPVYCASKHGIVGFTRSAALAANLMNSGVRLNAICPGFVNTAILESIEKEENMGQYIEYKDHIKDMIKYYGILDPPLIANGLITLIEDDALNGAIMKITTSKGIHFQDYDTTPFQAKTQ
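NADH formation kinetics: reaction with 30 uM PGE2 and 1 mM NAD+ (final), 20 nM enzyme, Tris-HCl pH 8 with Tween 20, after 15 min compound preincubation at room temperature. Fluorescence change, last versus first of five reads.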
RGS12 GoLoco inh: RGS12 GoLoco-Gai1 interaction inhibition; Gai1:RGS12 GoLoco peptide FP, rhodamine, 10 min; Potency, µM (top dose mostly 61.6 µM), without a hit: at the highest dose activity, negative = inhibition, hits mostly inhibitors; 230,000 compounds, 0.44% hits; AID 880; active means well fitted inhibition curve with a large enough effect, not every such curve was filed as active; inactive means no such curve, though single readings can be large or run the other way; further: potency means the concentration at half of the fitted maximal effect; on the % scale 0 is the no-effect control and ±100 the full control effect; nearly all actives have a fitted effect of over 30% in size
The depositor's hits bear a star; ? = inconclusive; · = no result given; [ ] = dose if it differs, or a comment. Unless noted, the call rests on the fitted dose curve; in most records, active means well fitted inhibition curve with a large enough effect (not every such curve was filed as active); inconclusive means small, poorly fitted or top-dose-only effect, or another doubt; inactive means no such curve, though single readings can be large or run the other way.

SMILES	PNC inhibitor	HttQ103 aggreg	ALDH1A1 block	HTT ATP protect	HPGD block	RGS12 GoLoco inh
COc1ccc(CCn2c(C)ccc2C)cc1OC	-100.0*	2.8%	-6.6%	-5.5%[10 µM]	-17.6%	44.2%
Cc1cc(C)c(C#N)c(SCC(=O)c2ccccc2)n1	·	0.0%[9.22 µM]	22.4µM*	18.8%[10 µM]	·	11.1%
COc1ccc2nc(S(=O)Cc3ncc(C)c(OC)c3C)[nH]c2c1 (stereo not given)	-17.0	?	-2.0%[20.9 µM]	?	28.2µM*	-33.7%
CCC1CCCCN1C(=O)CSc1nnc(-c2ccc3c(c2)OCCO3)o1 (stereo not given)	-107.3*	1.0%	?	-53.3%	?	1.2%
N#Cc1ccc(CSCC(=O)NN=C2CCCC2)cc1	·	-0.1%	?	-33.9%	·	4.5%
CCc1ccc(N2C(=O)Nc3ccccc3C2(O)C(=O)N2CCN(c3ccccn3)CC2)cc1 (stereo not given)	·	?	?	-12.7%[10 µM]	·	8.6%
O=C(CSc1nnnn1-c1cccc2c1CCCC2)N1CCCCC1	?	-21.3%	31.6µM*	33.7%[10 µM]	?	13.6%
COc1ccc(C(=O)/C=C/Nc2cccc(O)c2)cc1	39.3	22.3%	11.2µM*	-54.3%	?	-1.6%
CC1(C)Oc2ccccc2OC1(O)c1ccc2ccccc2n1 (stereo not given)	-113.4*	?	13.4%	·	-2.6%	1.0%
O=C(CCl)Nc1cc(SCC(O)CO)cc([N+](=O)[O-])c1 (stereo not given)	·	2.82µM*	-1.8%	-78.1%[10 µM]	·	2.8%
COCCNc1nc(C(C)(C)C)nc2c1nnn2Cc1ccccc1Cl	-102.1*	-16.2%	-10.3%	-2.3%[10 µM]	-8.0%	2.1%
OCCCCCNc1ncnc2ccccc12	1.1	7.94µM*	-1.9%	29.3%[10 µM]	-2.8%	3.5%
CCOC(=O)c1c(NC(=O)c2ccco2)sc(C(=O)N2CCCC2)c1C	20.3	-12.0%	?	-4.1%	14.1µM*	1.0%
CCC/C=C(\CCC)C(NS(=O)(=O)c1cccc2cccnc12)c1ccc(-c2ccccc2)cc1 (stereo not given)	·	·	-9.8%	-68.2%	-17.7%	-11.2%
CC(C)(C)c1nnc(N/N=C/c2cc(Br)ccc2O)n(N)c1=O	13.6	12.6µM*	9.0%	-23.5%[10 µM]	-12.8%	8.3%
CCOC(=O)N1CCN(c2ncnc3c2[nH]c2ccc(F)cc23)CC1	-6.1	7.08µM*	-12.7%	-48.7%	-20.8%	8.6%
Cc1ccccc1OCc1nc2ccccc2c(=O)n1/N=C/c1cn[nH]c1-c1ccc(Br)cc1	?	2.2%	3.0%	·	31.6µM*	15.0%
COc1cccc(-c2ccc3ncnc(NC4CC4)c3c2)c1	·	·	?	-222.2%	·	10.1%
Cc1ccc(C2(C)NC(=O)N(CC(=O)NC(=O)NC3CCCC3)C2=O)cc1 (stereo not given)	11.6	21.3%	-6.9%	4.5%	-3.6%	5.9%
N#C/C(=C\c1cn(CCOc2ccccc2F)c2ccccc12)C(=O)NCc1cccs1	?	-21.5%	16.1%	11.1%[10 µM]	399.4%	-0.4%
S=C(c1ccc(N2CCCC2)cc1)N1CCCCC1	12.3	-13.5%	20µM*	-22.9%	14.1µM*	3.6%
Nc1nnnn1/N=C/c1ccc(N2CCCCC2)c([N+](=O)[O-])c1	-1.9	18.0%	0.0708µM*	0.3%[1.9 µM]	-14.3%	-5.5%
Cn1nc(-c2ccc(N3CCCCC3)c(NC(=O)c3ccco3)c2)c2ccccc2c1=O	?	?	31.6µM*	-4.2%[10 µM]	-28.5%	8.6%
COC(=O)[C@@H](NC(=O)O[C@@H]1C(=O)c2cc(OC)ccc2O[C@H]1c1ccc(OC)c(Br)c1)C(C)C	·	·	-7.2%	-12.1%	-18.8%	1.0%
C(=N/Nc1ccccn1)/c1cccnc1	·	·	2.4%[13.5 µM]	-0.5%[10 µM]	-1.2%	-1.3%[14.2 µM]
SMILES	PNC inhibitor	HttQ103 aggreg	ALDH1A1 block	HTT ATP protect	HPGD block	RGS12 GoLoco inh
CCC(C)(Oc1ccc(C2(c3ccc(OC(C)(CC)C(=O)O)cc3)CCCCC2)cc1)C(=O)O (stereo not given)	·	12.0%	·	-9.6%	·	·
COc1cc(-c2[nH]ncc2CN2CCCC2c2nonc2C)cc(OC)c1OC (stereo not given)	·	-0.3%[9.22 µM]	2.7%	-13.9%[10 µM]	·	13.0%
O=C(NC(=S)Nc1ccc(N2CCCCC2)cc1)c1cccs1	?	-10.7%	22.4µM*	-12.2%[10 µM]	31.6µM*	10.8%
CCOC(=O)N1CCC(NC(=O)CCN2C(=O)C3C4C=CC(C4)C3C2=O)CC1 (stereo not given)	-101.5*	-4.2%	-11.6%	5.5%	-6.7%	5.3%
CN(C)c1ccc(NC(N)=S)cc1	?	0.1%	11.9µM*	29.3%[10 µM]	-8.2%	-15.5%
COc1ccc(C(=O)Oc2c(CN3CCOCC3)cc(Cl)c3cccnc23)cc1OC	·	·	·	-27.7%	·	·
CC(N)=NCCCC(N)C(=O)O (stereo not given)	·	·	-2.1%	·	3.1%	11.7%
CC(C)=NNC(=O)C1=NNC(=O)C1	·	15.5%[9.22 µM]	·	24.1%[10 µM]	·	8.3%
CC[C@H](C(=O)c1cccs1)C(O)(C(F)(F)F)C(F)(F)F	·	·	-8.5%[13.5 µM]	2.4%[10 µM]	-5.9%	5.1%[14.2 µM]
COc1ccc(-c2noc(CN3CCN(c4ccccc4F)CC3)n2)cc1OC	20.6	-11.9%	?	13.6%	-12.9%	7.9%
N#CCC(=O)Nc1ccccc1C(=O)O	29.9	-11.8%	9.7%	-0.4%[10 µM]	-12.9%	-0.5%
O=S1(=O)c2ccccc2N=NN1Cc1ccc(Cl)cc1	8.2	9.6%	2.38µM*	-54.6%[10 µM]	28.2µM*	-7.8%
O=C(CC(=O)NC1CCCCC1)N/N=C/c1cccc2ccccc12	-85.5*	-6.6%	?	8.5%[10 µM]	?	3.0%
Cc1ccc(O)c(-c2cc(C(=O)NCc3ccncc3)[nH]n2)c1	-5.8	0.7%	-7.0%	-11.9%	5.01µM*	3.5%
O=C(Cn1nc(C(F)F)cc1C(F)F)NNC(=S)Nc1ccc([N+](=O)[O-])cc1	·	-6.0%[9.22 µM]	17.8µM*	-3.6%[10 µM]	·	-3.6%
CC/C=C\C[C@H]1C(=O)CC[C@@H]1CC(=O)O	·	·	-3.9%	-19.1%[1.9 µM]	1.8%	5.6%
O=C(O)CC(SCC(=O)Nc1ccc(S(=O)(=O)N2CCCC2)cc1)C(=O)O (stereo not given)	·	17.3%	8.91µM*	13.3%	·	-3.3%
CCOC(=O)c1ccc(-n2c(CN(CC)CC)nc3ccc([N+](=O)[O-])cc3c2=O)cc1	·	1.8%	28.2µM*	?	·	19.5%
Cc1ccc(S(=O)(=O)N2CCOCC2)cc1C(=O)Nc1c(C)n(C)n(-c2ccccc2)c1=O	-100.0*	-11.2%	4.7%	-3.0%	2.8%	1.8%
Fc1ccccc1C1c2cccn2CCN1C(=S)Nc1cccc(Br)c1 (stereo not given)	·	3.3%	?	-20.4%	·	-8.9%
O=C(O)c1sc2cccc(Cl)c2c1Cl	·	6.8%[9.22 µM]	2.2%	-7.7%[10 µM]	·	9.0%
CC(Oc1ccc(Cl)cc1Cl)C(=O)NN=C1CCN(C)CC1 (stereo not given)	-22.2	-11.2%	2.51µM*	·	-2.8%	-4.9%
